Records with an inconclusive call do not appear. Where a call stands in place of a potency, no number is given. Active and inactive are the calls of the source. Calls follow the shape of the dose curve; as a rule, active = well fitted cell-killing curve with a large enough effect; inconclusive = small, poorly fitted or top-dose-only effect; inactive = flat fitted curve, though single readings scatter.
Potency is read from the fitted curve at half-maximal effect.

The nature of the test: Quantitative highthroughput screen to assess conditional lethalithy of P12 Ichikawa cells grown in Human Plasma-Like Medium with dialyzed fetal bovine serum (HPLM+ds) (AID 1963879). Also: nearly all actives have a fitted effect of over 35% in size. The conditions noted are these: ATP luminescence, 48 h; Potency: viability; series mostly up to 45.8 µM. From the text: Assay Provider: Jason Cantor Ph.D.
Department of Biochemistry
University of Wisconsin-Madison, Madison, WI, USA
Chemical screening studies have identified drug sensitivities across hundreds of cancer cell lines but most putative therapeutics fail to translate. Discovery and development of drug candidates in models that more accurately reflect nutrient levels in human blood is a major challenge. Here we performed high-throughput screens in conventional versus Human Plasma-Like Medium (HPLM) to identify compounds that were "missed" when screening using the artificial culture condition. Sets of conditional anticancer compounds spanned phases of clinical development and included non-oncology drugs were assessed. […] We also traced conditional phenotypes for several chemotherapeutics to availability of HPLM-specific metabolites and confirmed others for compounds whose reported targets are encoded by nonessential genes. Our findings establish generalizable strategies for exploiting conditional lethality in HPLM to reveal therapeutic candidates and mechanisms of action in cancer cells.
Described herein are the results of each viability screens against three cell lines: NOMO1 (an acute myeloid leukemia cell line); P12-Ichikawa (a T-cell acute lymphoblastic leukemia); and SEM (a B-cell ALL). Each assay was screened using 3 different cell culture media: homemade human plasma-Like medium with 10% dialyzed fetal bovine serum (HPLM+ds); RPMI1640 with 10% untreated FBS and 5mM glucose (RPMI+s); and RPMI1640 with 10% dialyzed fetal bovine serum and 5 mM glucose (RPMI+ds).
PROTOCOL TABLE (as described by Inglese J, Shamu CE and Guy RK. 2007)
SEQUENCE No. (e.g., 1, 2, 3, etc.); […] (e.g., Cells, Incubation, Reagent, etc.); VALUE and DESCRIPTION.
1; Cells; 5 uL; white, solid bottom 1536-well Greiner assay plate.
2; Compounds; 23 nL; Kalypsis pin tool (Wako USA) equipped with a 1536-well pin head to transfer to the assay plates.
3; Incubation; 48 hours; 37C incubation.
4; Reagent; 3 uL; CellTiter Glo (Promega).
5; Incubation; 5 min, room temperature
6; Detection; Luminescence, Viewlux PerkinElmer.
NOTES (numbers refer to Sequence numbers above)
1. Briefly, 5 ul of cell reagent was dispensed using a Multidrop Combi Dispenser. The NOMO1 and SEM cells were plated at 500 cells/well and the P12-Ichikawa line at 1000 cells/well.
2. After seeding the cells, 23 nL of MIPE 4.1 library compounds (in DMSO) were added to each plate using a Kalypsys 1536 Pintool dispenser. Bortezomib at final concentration of […] and DMSO were added to each plate as positive and negative controls respectively. For each screen, MIPE 4.1 compounds were added over an eleven-point concentration range […] in 3-fold dilutions.
3. Each plate was covered with a stainless steel gasketed lid to prevent evaporation and incubated for 48 hour at 37C, 95% relative humidity, and 5% CO2.
4-5. Three microliter CellTilter-GloTM luminescent substrate mix (Promega) reagent was added to the assay plate and incubated at room temperature for 5 min.
6. The luminescence signal was measured using a ViewLux (PerkinElmer) multiplate reader with a 2 second exposure time per plate. Data for each compound were normalized as percent viability such that measurements for DMSO and the empty well controls in each plate were defined as 100% and 0%, respectively.
Take `C=C[C@@H]1CN2CCC1C[C@H]2[C@H](O)c1ccnc2ccccc12` (stereo not given in full): the Potency entry was “inactive”. For the molecule `COc1cc(OC)c(OC)cc1C=O`, the Potency result was “inactive”. On to `COC(=O)[C@@H](N)CCCN=C(N)N[N+](=O)[O-]`, for which the Potency entry was “inactive”. For the molecule `Cn1cc(C2=C(c3cn(C4CCN(Cc5ccccn5)CC4)c4ccccc34)C(=O)NC2=O)c2ccccc21`, the Potency entry is “inactive”.

Consider `C[C@](O)(COc1ccc(C#N)cc1)C(=O)Nc1ccc(C#N)c(C(F)(F)F)c1`, for which the Potency entry was “inactive”. For `Clc1ccccc1C(c1ccccc1)(c1ccccc1)n1cccn1`, the Potency result is “inactive”. Turning to `CC(=CCCC1=CCC(C2=CC(=O)OC2O)OC1O)CCC1=C(C)CCCC1(C)C` (stereo not given), the Potency result is “inactive”.

Turning to `CC(C)(O)C=CC(=O)[C@](C)(O)[C@H]1[C@H](O)C[C@]2(C)[C@@H]3CC=C4[C@@H](C=C(O)C(=O)C4(C)C)[C@]3(C)C(=O)C[C@@]12C`, the Potency was 166 nM (active). As to `O=c1[nH]c2ccccc2n1C1CCN(Cc2ccc(-c3[nH]c4cc5ncnc5cc4nc3-c3ccccc3)cc2)CC1`, the Potency entry was “inactive”. Regarding `O=S(=O)(F)Cc1ccccc1`, the Potency entry is “inactive”. As for `COC1(CS(=O)c2ccccc2)CCN(CCc2c[nH]c3ccc(F)cc23)CC1` (stereo not given), the Potency entry is “inactive”. Take `COc1ccc2c(c[n+](C)c3c4cc5c(cc4ccc23)OCO5)c1OC`: the Potency is 16600 nM (active).

`Cc1ccccc1-n1c(Cn2ncc3c(N)ncnc32)nc2cccc(C)c2c1=O`: the Potency was 2960 nM (active).

On to `CC(=Cc1csc(C)n1)[C@@H]1C[C@H]2O[C@@H]2CCC[C@H](C)[C@@H](O)[C@@H](C)C(=O)C(C)(C)[C@@H](O)CC(=O)O1`, for which the Potency entry is “inactive”. Then `C=C[C@@H]1CN2CCC1C[C@@H]2[C@@H](O)c1ccnc2ccccc12` (stereo not given in full), with “inactive”; and `CCC1(c2ccc(N)cc2)CCC(=O)NC1=O` (stereo not given), with “inactive”; and `COCC1(CO)C(=O)C2CCN1CC2` (stereo not given), with 11800 nM (active). For the molecule `C[C@@H]1CC[C@H]2[C@@H](C)C(=O)O[C@@H]3O[C@@]4(C)CC[C@H]1[C@]32OO4`, the Potency result was “inactive”.

Consider `CN(C)CCN(C)CCc1ccc(Cl)c(Cl)c1`, for which the Potency result is “inactive”. With `CC1=C2C[C@@H]3[C@@H](CC=C4C[C@@H](O)CC[C@@]43C)[C@@H]2CC[C@]12O[C@H]1C[C@H](C)CN[C@H]1[C@H]2C`, the Potency result is “inactive”. In the case of `CC(=O)OCC1=C(C(=O)O)N2C(=O)[C@@H](N)[C@@H]2SC1`, the Potency is 1480 nM (active). Regarding `C[C@@H]1[C@@H](CC(C[C@H]2O[C@@H]3O[C@]4(C)CC[C@@H]5[C@H](C)CC[C@@H]([C@H]2C)[C@@]35OO4)C[S+](=O)([O-])c2ccc(COC(=O)N(C)C)cc2)O[C@@H]2O[C@]3(C)CC[C@H]4[C@H](C)CC[C@@H]1[C@@]24OO3` (stereo not given in full), the Potency was 3320 nM (active). Then `O=C(O)C(=O)c1cn(Cc2ccccc2)c2ccc(-c3ccc(OC(F)(F)F)cc3)cc12`, with “inactive”. For the molecule `CC(C)C[C@H](CN)CC(=O)O`, the Potency entry was “inactive”. The result for `O=[N+]([O-])c1ncc[nH]1` reads “inactive”. Take `C[C@]12CC[C@H]3[C@@H](CCC4=CC(=O)CC[C@@]43C)[C@H]1CC[C@H]2OC(=O)CCC1CCCC1`: the Potency entry was “inactive”. Regarding `Cc1nc(-c2ccc(-c3ccc(C(=O)N4CCc5cc6c(cc54)C4(CCN(C)CC4)CO6)cc3)c(C)c2)no1`, the Potency result is “inactive”. The result for `CCCCCC[C@H]1C(=O)O[C@H](C)[C@H](NC(=O)c2cccc(NC=O)c2O)C(=O)O[C@@H](C)[C@@H]1OC(=O)CC(C)C` reads 1660 nM (active); that for `COc1cc2cc(c1Cl)N(C)C(=O)C[C@H](OC(=O)C(C)C)[C@]1(C)O[C@H]1[C@H](C)[C@@H]1C[C@@](O)(NC(=O)O1)[C@H](OC)C=CC=C(C)C2`, “inactive”. For the molecule `CC(C)N(CCNC(=O)CN1CCCC1=O)C(C)C`, the Potency entry was “inactive”. For `C[C@](O)(CS(=O)(=O)c1ccc(F)cc1)C(=O)Nc1ccc(C#N)c(C(F)(F)F)c1`, the Potency entry is “inactive”.

With `COc1ccc(C(=O)c2c(C)n(CCN3CCOCC3)c3ccccc23)cc1`, the Potency result is “inactive”. Turning to `CCCC(C)(COC(N)=O)COC(=O)NC(C)C` (stereo not given), the Potency result was “inactive”. Regarding `C[C@]12CC[C@@H]3[C@@H](CCC4=CC(=O)CC[C@@H]43)[C@@H]1CC[C@@H]2OC(=O)CCc1ccccc1`, the Potency entry is “inactive”. With `COc1ccc(C(CN(C)C)C2(O)CCCCC2)cc1` (stereo not given), the Potency result was “inactive”. Then `C#C[C@]1(O)C=C[C@@H]2[C@@H]3CCC4=CC(=O)CC[C@@H]4[C@H]3CC[C@@]21CC`, with “inactive”; and `C[C@@H]1[C@H](O)[C@@H](C)C=CC=CCCC=CC=CC=CC=C[C@H](O[C@H]2O[C@@H](C)[C@H](O)[C@@H](N)[C@@H]2O)CC2O[C@](O)(C[C@@H](O)[C@H](O)CC[C@@H](O)C[C@@H](O)C[C@@H](O)CC(=O)O[C@H]1C)C[C@H](O)[C@H]2C(=O)O`, with “inactive”.

Consider `CC(C)(C)[C@]1(O)C[C@@H]2OC(=O)C[C@@]23C(=O)O[C@@H]2OC(=O)[C@H](O)C213` (stereo not given in full), for which the Potency result is “inactive”. With `COc1ccc2c(c1OC)CN1CCc3cc4c(cc3C1C2)OCO4` (stereo not given), the Potency was 2640 nM (active).

With `CC[C@H]1C=CC=CC[C@@H](C)[C@H](O)[C@@](C)(O)C(=O)[C@@H](C)[C@H](O)[C@@H](C)C(=O)[C@@H](C)[C@H](O)[C@@H](C)C=CC(=O)O[C@@H]2[C@@H](C)[C@H](CC1)O[C@]1(CC[C@H](C)[C@H](C[C@@H](C)O)O1)[C@H]2C`, the Potency is 11800 nM (active).
